Measurements from PubChem BioAssay (NCI).
This is part of a sample that, as a whole, favours compounds with a hit. Of some 83,000 tested, about 20% had one in any assay.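 Interpretation: 100, growth as untreated; towards 0, rising growth inhibition; 0, no net growth; 0 to -100, cell death. Compounds scoring below 10 were considered active.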 Calls of active or inactive are those of the source.

Assays:
Assay in all cases: NCI-60 one-dose screen, 48 h (100 = growth as untreated, 0 = no growth, -100 = all killed)
Details in all cases: 10 µM unless noted
NCI-H23 lung = test system: NCI-H23 lung
NCI-H226 lung = test system: NCI-H226 lung
NCI-H322M lung = test system: NCI-H322M lung
HOP-62 NSCLC = test system: HOP-62 NSCLC
NCI-H460 lung = test system: NCI-H460 lung
HOP-92 NSCLC = test system: HOP-92 NSCLC
NCI-H522 lung = test system: NCI-H522 lung
A549/ATCC NSCLC = test system: A549/ATCC NSCLC
786-0 renal = test system: 786-0 renal
COLO 205 colon = test system: COLO 205 colon

Measured: growth

CCN(CC)CCOc1ccc(/C(=C(\C)c2ccc(F)c(OC)c2)c2ccc(Cl)cc2)cc1
inactive: NCI-H23 lung 25.6% | NCI-H226 lung 75.7% | NCI-H322M lung 65.7% | HOP-92 NSCLC 20.4% | NCI-H522 lung 26.9% | A549/ATCC NSCLC 30.7%
active: HOP-62 NSCLC -4.66% | NCI-H460 lung -54.2% | 786-0 renal -64.9% | COLO 205 colon -58.6%

Cc1nc(Nc2ccc(NC(=S)Nc3ccccc3)cc2)nc2nc(Nc3ccc(S(=O)(=O)O)cc3)[nH]c(=O)c12
inactive: NCI-H23 lung 95.8% | NCI-H226 lung 123% | NCI-H322M lung 122% | HOP-62 NSCLC 105% | NCI-H460 lung 108% | HOP-92 NSCLC 75.7% | NCI-H522 lung 86.9% | A549/ATCC NSCLC 111% | 786-0 renal 103% | COLO 205 colon 113%

CCOC(=O)c1sc(-c2ccc(OS(=O)(=O)c3ccc(C(C)(C)C)cc3)c(C=O)c2)nc1C
inactive: NCI-H23 lung 33.3% | NCI-H226 lung 48.5% | NCI-H322M lung 93.7% | HOP-62 NSCLC 52% | NCI-H460 lung 41.7% | HOP-92 NSCLC 21.1% | NCI-H522 lung 22.1% | A549/ATCC NSCLC 84.9% | 786-0 renal 47.2% | COLO 205 colon 72.7%

COc1ccc(Cn2cnc3cc(C(=O)Nc4cccc5ccccc45)ccc32)c(OC)c1
inactive: NCI-H23 lung 32.9% [30 µM] | NCI-H226 lung 14.5% [30 µM] | NCI-H322M lung 45% [30 µM] | HOP-62 NSCLC 41.6% [30 µM] | HOP-92 NSCLC 21.1% [30 µM] | A549/ATCC NSCLC 16% [30 µM] | 786-0 renal 20.3% [30 µM]
active: NCI-H460 lung 1.11% [30 µM] | NCI-H522 lung 3.89% [30 µM] | COLO 205 colon -21.6% [30 µM]

CC(C)OC(=O)NNC(=O)c1ccncc1
inactive: NCI-H23 lung 105% | NCI-H226 lung 107% | NCI-H322M lung 92.3% | HOP-62 NSCLC 108% | NCI-H460 lung 106% | HOP-92 NSCLC 113% | NCI-H522 lung 88.9% | A549/ATCC NSCLC 105% | 786-0 renal 104% | COLO 205 colon 110%

CO[C@H]1/C=C/O[C@@]2(C)Oc3c(C)c(O)c4c(c3C2=O)C(=O)C(/C=N/N(c2ccccc2)c2ccccc2)=C(NC(=O)/C(C)=C\C=C\[C@H](C)[C@H](O)[C@@H](C)[C@@H](O)[C@@H](C)[C@H](OC(C)=O)[C@@H]1C)C4=O
inactive: NCI-H226 lung 18.4% | NCI-H322M lung 22.2%
active: NCI-H23 lung 5.83% | HOP-62 NSCLC -76.7% | NCI-H460 lung -50.7% | HOP-92 NSCLC -48.6% | NCI-H522 lung -24% | A549/ATCC NSCLC 3.7% | 786-0 renal 3.91% | COLO 205 colon -60.3%

C=C1C(=O)O[C@H]2[C@H]1CC/C(COC(=O)/C=C\C(=O)NCc1ccc(Cn3c(=O)sn(-c4ccc(Cl)cc4)c3=O)cc1)=C\CC[C@@]1(C)O[C@@H]21
active: NCI-H23 lung -63.6% | NCI-H226 lung -58.9% | NCI-H322M lung -18.5% | HOP-62 NSCLC -34.7% | NCI-H460 lung -73.2% | HOP-92 NSCLC -66.7% | NCI-H522 lung -55.9% | A549/ATCC NSCLC -43.7% | 786-0 renal -82.5% | COLO 205 colon -45%

COc1cc2c(O)n(CCCn3ccnc3)c3c4cnc5cccc(c(=O)c3c2cc1OC)c54
inactive: NCI-H23 lung 38.8% | NCI-H226 lung 41.8% | NCI-H322M lung 77.9% | HOP-62 NSCLC 13.1% | HOP-92 NSCLC 28% | NCI-H522 lung 18.7% | A549/ATCC NSCLC 35.6% | COLO 205 colon 33.1%
active: NCI-H460 lung 6.78% | 786-0 renal 7.01%

O=C(O)c1ccccc1C(=O)Nc1ccc(Cl)cc1
inactive: NCI-H23 lung 99.3% | NCI-H226 lung 118% | NCI-H322M lung 101% | HOP-62 NSCLC 107% | NCI-H460 lung 106% | HOP-92 NSCLC 97.8% | NCI-H522 lung 91% | A549/ATCC NSCLC 85% | 786-0 renal 94% | COLO 205 colon 107%
